# Reference: PubChem BioAssay (Tox21)
# Results filed as inconclusive are left out. Values without a mark were called inactive. The source made the active and inactive calls. Calls follow the shape of the dose curve; as a rule, active = well fitted cell-killing curve with a large enough effect in the repeat runs; inconclusive = weak or mixed curves, or effect the other way; inactive = flat fitted curve, though single readings scatter.
# Assay: qHTS assay to identify small molecule agonists of the estrogen receptor beta (ER-beta) signaling pathway - cell viability counter screen (AID 1259380); also: nearly all actives have a fitted effect of over 30% in size
# Conditions: ER-beta-bla HEK293T viability, CellTiter-Glo luminescence, 16 h; series mostly up to 92.4 µM; activity change, negative = cytotoxicity: at the top concentration
# Excerpt: National Center for Advancing Translational Sciences [NCATS]
# NIH Chemical Genomics Center [NCGC]
# U.S. Environmental Protection Agency [EPA]
# National Institutes of Environmental Health Sciences [NIEHS]
# National Toxicology Program [NTP]
# U.S. Food and Drug Administration [FDA]
# Estrogen receptor (ER), a nuclear hormone receptor, plays an important role in development, metabolic homeostasis and reproduction. Two subtypes of ER, ER-alpha and ER-beta, have similar expression patterns with some uniqueness in both types. Endocrine disrupting chemicals (EDCs) and their interactions with steroid hormone receptors like ER causes disruption of normal endocrine function. To identify the compounds that activate ER signaling, an ER beta-UAS-bla GripTite cell line (Life Technologies, Madison, WI, USA) containing a beta-lactamase reporter gene under the control of an UAS response element was used to screen Tox21 10K compound library. The cytotoxicity of the Tox21 compound library against the ER-beta-bla cell line was tested in parallel by measuring the cell viability using CellTiter-Glo assay in the same wells.
# Tox21 Assay Protocol Summary:
# ER-beta-UAS-bla HEK293T cells were dispensed at 2,000 cells/5 uL of assay medium containing 2% charcoal stripped FBS per well into black wall/clear-bottom 1536-well plates using a Multidrop Combi (ThermoFisher Scientific, Waltham, MA) dispenser. After the assay plates were incubated at a 37C and 5% CO2 for 6 hr, 23 nL of compounds dissolved in DMSO, positive controls or DMSO only was transferred to the assay plate by a Pintool station (Kalypsys, San Diego, CA). The plates were incubated at 37C and 5% CO2 for 16 hr. Then 1 uL of LiveBLAzerTM B/G FRET substrate was added using a BioRAPTR FRD (Flying Reagent Dispenser, Aurora Discovery, San Diego, CA) and then the plates were incubated at room temperature for 2 hours, and fluorescence intensity was measured by an Envision plate reader (PerkinElmer, Shelton, CT). For cell viability readout that measures cytotoxicity, 4 uL/well of CellTiter-Glo reagent was added into the assay plates using a FRD. After 30 min incubation at room temperature, the luminescence intensity in the plates was measured using a ViewLux (PerkinElmer) plate reader.
# % is scaled to controls: 0 for no effect and ±100 for the full control effect; potency is read from the fitted curve at half-maximal effect.
Structure (SMILES),"activity change, negative = cytotoxicity",Potency
N[C@@H](CCC(=O)Nc1ccc([N+](=O)[O-])cc1)C(=O)O,5.65%,–
COC(=O)[C@@H]1[C@H]2C[C@H]3c4[nH]c5ccccc5c4CCN3C[C@@H]2CC[C@@H]1O,-12.8% [at 42.5 µM],–
CCCCCCCC/C=C\CCCCCCCC(=O)OCCCC,-6.74% [at 19 µM],–
CCOC(=O)[C@H](CCc1ccccc1)N[C@@H](C)C(=O)N1C(=O)N(C)C[C@H]1C(=O)O,1.15% [at 42.5 µM],–
Cc1[nH]cnc1-c1ccc(Cl)cc1,2.25% [at 42.5 µM],–
C=C(C)C(=O)OCC(C)(C)COC(=O)C(=C)C,0.108%,–
COc1nccnc1NS(=O)(=O)c1ccc(N)cc1,9.11% [at 42.5 µM],–
COc1ccc(S(=O)(=O)N2c3ccc(Cl)cc3[C@@](O)(c3ccccc3Cl)[C@H]2C(=O)N2CCC[C@@H]2C(N)=O)cc1OC,-1.71% [at 42.5 µM],–
N#Cc1ccc(C(=O)O)cc1,-9.3%,–
Cc1cccc(OCC(O)CNC(C)(C)C)c1C (stereo not given),–,13.3 µM (active)
CC(C)=O,2.63%,–
COc1cc(C(=S)N2CCOCC2)cc(OC)c1OC,-0.233% [at 42.5 µM],–
CCCOC(=O)C(C)O (stereo not given),-2.48%,–
CCCCCCCCCCCCCC,-2.86%,–
Cc1ccccc1OCC(O)CO (stereo not given),8.67% [at 42.5 µM],–
O=C(Nc1ccc(Cl)c(Cl)c1)C1CC1,-18.3% [at 42.5 µM],–
C=C(C)C(=O)OCCN(CC)CC,0.402%,–
COc1ccc2c(c1OC)C(=O)O[C@@H]2[C@H]1c2c(cc3c(c2OC)OCO3)CCN1C,3.2% [at 42.5 µM],–
CCCCCCOc1ccccc1C(N)=O,5.32% [at 42.5 µM],–
C[C@@H]1O[C@@H](O[C@@H]2[C@@H](O)[C@H](OCCc3ccc(O)c(O)c3)O[C@H](CO[C@@H]3O[C@H](CO)[C@@H](O)[C@H](O)[C@H]3O)[C@H]2OC(=O)/C=C/c2ccc(O)c(O)c2)[C@H](O)[C@H](O)[C@H]1O,2.4%,–

Structure (SMILES),"activity change, negative = cytotoxicity",Potency
CC(C)N(c1ccccc1)C(C)C,6.65%,–
CN(C)C(=O)CNC(=O)Cc1ccccc1,0.288% [at 42.5 µM],–
O=C1O[C@@H]2[C@@H](O)[C@H](O)O[C@@H]2[C@H]1O,-3.98%,–
CCC(CC)CO,6.19%,–
CCCCCOC(=O)CCC,3.93%,–
C=C1CC/C=C(\C)CC[C@@H]2[C@@H]1CC2(C)C,8.78%,–
COCCOCCOCCOCCOCCO,4.82%,–
CCCOC(OCCC)OCCC,8.92%,–
O=C1CCCC(=O)O1,1.84%,–
CCc1ccc(C=O)cc1,6.19%,–
COc1ccc(Br)c(C)c1,1.17%,–
CC(=O)NCc1c(I)c(NC(C)=O)c(I)c(C(=O)O)c1I,7.94% [at 42.5 µM],–
CC(CO)c1ccccc1 (stereo not given),10.1%,–
COC(=O)CCc1ccc(OCC(O)CNC(C)C)cc1 (stereo not given),-6.89% [at 42.5 µM],–
CN(CCOc1ccc(NS(C)(=O)=O)cc1)CCc1ccc(NS(C)(=O)=O)cc1,-10% [at 42.5 µM],–
CCCCCCCCCC(C)=O,0.758%,–
O=C(NCCc1c[nH]c2ccccc12)c1cccnc1,1.25% [at 42.5 µM],–
CCN(C)C(=O)Oc1cccc([C@H](C)N(C)C)c1,0.675% [at 42.5 µM],–
CCN1CCc2nc(N)oc2CC1,-1.04% [at 42.5 µM],–
Nc1cccc(O)c1,-5.28%,–
